# From PubChem BioAssay (NCATS)
# Experiment: qHTS profiling of the MIPE4 collection as inhibitors of Plasmodium falciparum (DD2) proliferation (AID 743345)
# Details: P. falciparum Dd2 in erythrocytes, SYBR Green DNA, 72 h; at 28.5 µM (top of the series) unless noted
# Outline: (§1)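 Parasite DNA was quantified by SYBR Green I fluorescence (ex 485, em 535 nm) after overnight lysis in saponin/Triton buffer at room temperature. Cultures at 0.3% parasitemia and 2.5% hematocrit were first exposed to compound for 72 h at 37 C; signals were normalised to artemisinin (0.29 uM) and vehicle wells.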
row,SMILES,"parasite growth remaining, % of DMSO control (lower = more inhibition)"
1,O=c1[nH]nc(OCCCc2ccc(Cl)cc2)c(NCc2cccnc2)c1Br,6.08%
2,CC[C@H]1OC(=O)[C@H](C)[C@@H](O[C@H]2C[C@@](C)(OC)[C@@H](O)[C@H](C)O2)[C@H](C)[C@@H](O[C@@H]2O[C@H](C)C[C@H](N(C)C)[C@H]2O)[C@](C)(O)C[C@H](C)C(=NOCOCCOC)[C@H](C)[C@@H](O)[C@]1(C)O,62.4%
3,NC(N)=Nc1nc(CSCCC(N)=NS(N)(=O)=O)cs1,98.2%
4,COc1cc2nc(-c3cc(F)ccc3O)nc(N[C@@H]3CNC[C@@H]3C(C)(C)O)c2cc1OC,6.09%
5,Cc1[nH]c(C=C2C(=O)Nc3ccc(S(=O)(=O)N(C)c4cccc(Cl)c4)cc32)c(C)c1C(=O)N1CCN(C)CC1,9.96%
6,C#CCN(C)CC1=Cc2ccccc2Oc2ccccc21,76.6%
7,Cc1ccccc1C(=O)c1ccc(Nc2ccc(Br)cc2N)cc1Cl,44.1%
8,CN(CC=CC#CC(C)(C)C)Cc1cccc2ccccc12,79.2%
9,CC(O)=C(C#N)C(=O)Nc1ccc(C(F)(F)F)cc1,89.7%
10,CC(C)C[C@@H](C(=O)N[C@H](C(=O)OC1CCCC1)c1ccccc1)[C@H](O)C(=O)NO,21.7%
11,COc1c(C)c2c(c(O)c1CC=C(C)CCC(=O)O)C(=O)OC2,17.9%
12,CC(C)CN(C[C@H](O)[C@H](Cc1ccccc1)NC(=O)O[C@H]1CCOC1)S(=O)(=O)c1ccc(N)cc1,73.7%
13,CCCCC(F)(F)[C@@]1(O)CC[C@H]2[C@H](CC(=O)[C@@H]2CCCCCCC(=O)O)O1,99.5%
14,CC1(C)[C@H]2CC[C@]3(C)[C@@H](C(=O)C=C4[C@@H]5C[C@@](C)(C(=O)O)CC[C@]5(C)CC[C@]43C)[C@@]2(C)CC[C@@H]1O,98.1%
15,O=c1[nH]c(=O)n([C@H]2C[C@@H](O)[C@@H](CO)O2)cc1C(F)(F)F,62%
16,Nc1ncnc2c1ncn2[C@@H]1O[C@H](CO)[C@@H](O)[C@@H]1O,98%
17,CC(NCCc1ccc(O)cc1)C(O)c1ccc(O)cc1 (centres undefined),102%

row,SMILES,"parasite growth remaining, % of DMSO control (lower = more inhibition)"
1,O=C(c1ccc(C(=O)N2CCC(N3CCCC3)CC2)c(Nc2ccccc2)c1)N1CCC(N2CCCC2)CC1,66.3%
2,C[C@@H]1[C@H](O)[C@@H](C)C=CC=CC=CC=CC=CC=CC=C[C@H](O[C@@H]2O[C@H](C)[C@H](O)[C@H](N)[C@@H]2O)C[C@@H]2O[C@](O)(C[C@@H](O)C[C@@H](O)[C@H](O)CC[C@@H](O)C[C@@H](O)CC(=O)O[C@H]1C)C[C@H](O)[C@@H]2C(=O)O,9.78%
3,NS(=O)(=O)c1cc(Cl)c(Cl)c(S(N)(=O)=O)c1,58.8%
4,COc1cc(Cl)cn2c(-c3cccc(NC4CNC4)n3)cnc12,27.3%
5,CN1CCc2c(n(Cc3ccc(C(=O)NO)cc3)c3ccccc23)C1,11.6%
6,CC(C)C[C@@H](N)[C@H](O)C(=O)N[C@H](C(=O)N[C@H](C(=O)N[C@@H](CC(=O)O)C(=O)O)C(C)C)C(C)C,99.5%
7,CC1(C)C(N(O)C(=O)Nc2ccc(Cl)cc2)N(c2ccc(Cl)cc2)C(=O)N1CC(=O)NN=CC=Cc1ccc([N+](=O)[O-])o1 (centres undefined),9.75%
8,Cc1cc(NC(=O)Nc2ccc(N(C)C)cc2)c2cc(F)cc(F)c2n1,46%
9,CCNC(=O)Nc1ccc(Oc2ncnc(N)c2C=NOC)cc1Cl,81.9%
10,C=C1c2cccc(O)c2C(O)=C2C(=O)[C@@]3(O)C(O)=C(C(N)=O)C(=O)[C@@H](N(C)C)[C@@H]3[C@@H](O)[C@H]12,36.4%
11,CCCC1OC2C[C@@H]3[C@H]4CCC5=CC(=O)C=C[C@]5(C)[C@H]4C(O)C[C@]3(C)[C@]2(C(=O)CO)O1 (some centres undefined),20.2%
12,O=C(O)C1=CC(O)C(O)[C@H](O)C1 (some centres undefined),55.1%
13,CCCCCCCCCCCCCC(=O)N[C@H](CO)[C@H](O)c1ccc([N+](=O)[O-])cc1,85.8%
14,Cc1cc2nc3c(=O)[nH]c(=O)nc-3n(CC(O)C(O)C(O)CO)c2cc1C (centres undefined),57.4%
15,N#Cc1c(N(CC(=O)O)CC(=O)O)sc(C(=O)O)c1CC(=O)O,91.9%
16,O=C(O)CCNc1cc(N2CCc3ccccc3CC2)nc(-c2ccccn2)n1,48.3%

# Experiment: qHTS profiling of the MIPE4 collection as inhibitors of Plasmodium falciparum (DD2) proliferation (Rep 2) (AID 743346)
# Details: P. falciparum Dd2 in erythrocytes, SYBR Green DNA, 72 h; at 28.5 µM (top of the series) unless noted
# Outline: as §1
row,SMILES,"parasite growth, % of control (lower = inhibition)"
1,O=c1[nH]nc(OCCCc2ccc(Cl)cc2)c(NCc2cccnc2)c1Br,30.4%
2,CC[C@H]1OC(=O)[C@H](C)[C@@H](O[C@H]2C[C@@](C)(OC)[C@@H](O)[C@H](C)O2)[C@H](C)[C@@H](O[C@@H]2O[C@H](C)C[C@H](N(C)C)[C@H]2O)[C@](C)(O)C[C@H](C)C(=NOCOCCOC)[C@H](C)[C@@H](O)[C@]1(C)O,47.3%
3,NC(N)=Nc1nc(CSCCC(N)=NS(N)(=O)=O)cs1,84.9%
4,COc1cc2nc(-c3cc(F)ccc3O)nc(N[C@@H]3CNC[C@@H]3C(C)(C)O)c2cc1OC,8.84%
5,Cc1[nH]c(C=C2C(=O)Nc3ccc(S(=O)(=O)N(C)c4cccc(Cl)c4)cc32)c(C)c1C(=O)N1CCN(C)CC1,14.4%
6,C#CCN(C)CC1=Cc2ccccc2Oc2ccccc21,63.1%
7,Cc1ccccc1C(=O)c1ccc(Nc2ccc(Br)cc2N)cc1Cl,40%
8,CN(CC=CC#CC(C)(C)C)Cc1cccc2ccccc12,14.9%
9,CC(O)=C(C#N)C(=O)Nc1ccc(C(F)(F)F)cc1,63.9%
10,COc1c(C)c2c(c(O)c1CC=C(C)CCC(=O)O)C(=O)OC2,13.7%
11,CC(C)CN(C[C@H](O)[C@H](Cc1ccccc1)NC(=O)O[C@H]1CCOC1)S(=O)(=O)c1ccc(N)cc1,56.3%
12,CCCCC(F)(F)[C@@]1(O)CC[C@H]2[C@H](CC(=O)[C@@H]2CCCCCCC(=O)O)O1,70.3%
13,CC1(C)[C@H]2CC[C@]3(C)[C@@H](C(=O)C=C4[C@@H]5C[C@@](C)(C(=O)O)CC[C@]5(C)CC[C@]43C)[C@@]2(C)CC[C@@H]1O,84.9%
14,O=c1[nH]c(=O)n([C@H]2C[C@@H](O)[C@@H](CO)O2)cc1C(F)(F)F,91.9%
15,Nc1ncnc2c1ncn2[C@@H]1O[C@H](CO)[C@@H](O)[C@@H]1O,6.61%
16,CC(NCCc1ccc(O)cc1)C(O)c1ccc(O)cc1 (centres undefined),73.8%

row,SMILES,"parasite growth, % of control (lower = inhibition)"
1,O=C(c1ccc(C(=O)N2CCC(N3CCCC3)CC2)c(Nc2ccccc2)c1)N1CCC(N2CCCC2)CC1,33.2%
2,NS(=O)(=O)c1cc(Cl)c(Cl)c(S(N)(=O)=O)c1,88.2%
3,COc1cc(Cl)cn2c(-c3cccc(NC4CNC4)n3)cnc12,33.2%
4,CN1CCc2c(n(Cc3ccc(C(=O)NO)cc3)c3ccccc23)C1,9.26%
5,CC(C)C[C@@H](N)[C@H](O)C(=O)N[C@H](C(=O)N[C@H](C(=O)N[C@@H](CC(=O)O)C(=O)O)C(C)C)C(C)C,127%
6,CC1(C)C(N(O)C(=O)Nc2ccc(Cl)cc2)N(c2ccc(Cl)cc2)C(=O)N1CC(=O)NN=CC=Cc1ccc([N+](=O)[O-])o1 (centres undefined),18.3%
7,Cc1cc(NC(=O)Nc2ccc(N(C)C)cc2)c2cc(F)cc(F)c2n1,10.9%
8,CCNC(=O)Nc1ccc(Oc2ncnc(N)c2C=NOC)cc1Cl,67%
9,C=C1c2cccc(O)c2C(O)=C2C(=O)[C@@]3(O)C(O)=C(C(N)=O)C(=O)[C@@H](N(C)C)[C@@H]3[C@@H](O)[C@H]12,24.1%
10,CCCC1OC2C[C@@H]3[C@H]4CCC5=CC(=O)C=C[C@]5(C)[C@H]4C(O)C[C@]3(C)[C@]2(C(=O)CO)O1 (some centres undefined),15.8%
11,O=C(O)C1=CC(O)C(O)[C@H](O)C1 (some centres undefined),86.5%
12,CCCCCCCCCCCCCC(=O)N[C@H](CO)[C@H](O)c1ccc([N+](=O)[O-])cc1,33%
13,Cc1cc2nc3c(=O)[nH]c(=O)nc-3n(CC(O)C(O)C(O)CO)c2cc1C (centres undefined),22.3%
14,N#Cc1c(N(CC(=O)O)CC(=O)O)sc(C(=O)O)c1CC(=O)O,139%
15,O=C(O)CCNc1cc(N2CCc3ccccc3CC2)nc(-c2ccccn2)n1,20.6%
